Compound activity deposited in PubChem by National Center for Advancing Translational Sciences (NCATS).
Many of the other results were omitted from the sample, so hits are more common in it than they were.
HTT cytoprotect: protects HTT-Q103 PC12 cells, measured by ATP; PC12 HTT-Q103 induced, cytoprotection, ATP luminescence, 40 h; Potency, µM (highest dose often 56.4 µM), usual class: activators; actives 0.14% (n = 230,000); AID 1471; note: nearly all actives have a fitted effect of over 45% in size
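Stable PC12 Q103-GFP cells in serum-supplemented, phenol red-free DMEM; induction by tebufenozide at 100 nM final; compound dose series; cell viability quantified luminescently from ATP.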
PNC inhibitor: inhibitors of perinucleolar compartment assembly | PC3M PTB-GFP, PNC prevalence imaging, 16 h; active compounds read low | activity change (PNC), negative = inhibition, % at 10 µM | actives 3.1% (n = 140,000);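 active = readout at or below -70, meaning at least 70% loss of cells showing the perinucleolar compartment, a nuclear body marking cancer cells; inconclusive = readout between -30 and a set limit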
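PC3M cells stably expressing PTB-GFP, 750–1000 cells/well, treated 16 h at 37 °C with compound (23 nl of library stock), in duplicate. After paraformaldehyde fixation and Hoechst stain, imaged at 20x; PNC prevalence scored by image analysis.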
HTT aggregate: reduces HttQ103-GFP aggregates in PC12 cells. PC12 HttQ103-GFP aggregates, Acumen cytometry, 40 h. Potency, µM (series often up to 46.1 µM), actives largely listed as inhibitors. actives 1.1% (n = 220,000); note: nearly all actives have a fitted effect of over 60% in size
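Aggregate formation scored by laser-scanning cytometer (488 excitation, 500–530 emission) in lysed PC12 cells expressing Q103-GFP after 100 nM tebufenozide induction; library tested in dose series, with ATPLite reagent added in the multiplex.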
Of the large screens only hits and unclear results are named; the others gave an inactive call. Unless noted, calls come from the whole dose curve; as a rule, active = well fitted curve in the direction sought with a large enough effect; inconclusive = small, poorly fitted or top-dose-only effect, or another doubt; inactive = no such curve, though single readings can be large; an effect the other way counts as inactive or inconclusive.

COc1ccc(NC(=O)/C(C#N)=C\c2ccc(N3CCOCC3)o2)cc1	none (no result: PNC inhibitor)
CCN(CC)CCN1C(=O)C(O)=C(C(C)=O)C1c1ccccc1 (centres undefined)	none
Cc1cccc(NS(=O)(=O)c2cc(C(=O)OCC(=O)Nc3cc(C)on3)ccc2C)c1	PNC inhibitor inconclusive
c1cc(-c2nnc3sc(C4CCCCC4)nn23)ccn1	PNC inhibitor inconclusive, HTT aggregate 13µM
CCCS(=O)(=O)c1nnnn1-c1cccc(OC)c1	HTT aggregate 3.55µM
C=CCn1c(-c2ccc(Cl)cc2)c[nH]c1=S	none
CCOc1ccccc1NC(=O)CN(c1ccc(OC)cc1)S(=O)(=O)c1c(C)noc1C	PNC inhibitor -97.3
COc1ccc(C2C(C(=O)N3CCC(C)CC3)c3ccccc3C(=O)N2C)cc1 (centres undefined)	PNC inhibitor -86
CCN1C(=O)/C(=C/c2c(C)nn(C)c2C)SC1=S	PNC inhibitor inconclusive
Nc1nonc1-n1nncc1-c1ccccc1	none
CCc1ccc(-c2nc(CN3CCC(C(=O)NCc4ccccc4OC)CC3)c(C)o2)cc1	PNC inhibitor -98, HTT aggregate inconclusive
CCC1(C)Cc2ccccc2-c2c1c(=O)n(-c1ccc(C)cc1)c1nnnn21 (centres undefined)	none
OCC1(CCc2ccccc2)CCN(Cc2c(F)ccc(F)c2F)CC1	none (no result: PNC inhibitor)
CC(=O)Nc1ccc(S(=O)(=O)N2CCN(c3cc4c(cc3[N+](=O)[O-])n(C)c(=O)n4C)CC2)cc1	PNC inhibitor inconclusive
Cc1cccc(NC2=C/C(=N/S(=O)(=O)c3cccs3)c3ccccc3C2=O)c1	PNC inhibitor -97 (no result: HTT cytoprotect)
O=C(COc1cccc(Br)c1)NN=C1c2ccccc2-c2ccccc21	PNC inhibitor -119
CCCn1c(=O)c(C(=O)NNS(=O)(=O)c2ccc(Cl)cc2)c(O)c2ccccc21	HTT aggregate 14µM
O=C(CCCOc1ccccc1)N1CCCc2ccccc21	none
N#CCN1CCN(CCC(=O)Nc2ccc(OCc3ccccc3)cc2)CC1	PNC inhibitor inconclusive
CN1C(=O)CSC1=NCC12CC3CC(CC(C3)C1)C2	none
O=C(N/N=C/c1ccco1)c1cc(Br)ccc1OCc1ccccc1	none
Cc1ccc(C(=O)/C=C/c2ccco2)c(O)c1	none (no result: HTT cytoprotect)
CCN1/C(=C(\O)c2ccccc2)C(=O)c2ccccc2S1(=O)=O	PNC inhibitor inconclusive
c1ccc2nc3c(nc2c1)sc1nc2ccccc2n13	none
Cc1nn(-c2ccccn2)c2c1-c1nc(N)ncc1CC2	PNC inhibitor inconclusive, HTT aggregate 11µM
Cc1ccc(C(=O)O/N=C/c2c(N3CCOCC3)n(C)c3ccccc23)cc1	HTT aggregate inconclusive
CCCn1c(SCC(=O)Nc2ccc(OCC)cc2)nnc1C(C)C	none
CC(C)(C)NC(=S)NNC(=O)c1cccc(Br)c1	HTT aggregate 11µM (no result: PNC inhibitor)
CCCc1cc(C(=O)N/N=C/c2ccc(C)o2)c2ccccc2n1	none
O=C1C2CC=C(Cl)CC2C(=O)N1CCC[n+]1ccccc1 (centres undefined)	none
Cn1c(N)c(C(=O)c2ccccc2)c(=O)n(C)c1=O	none
Cc1nc(SCN2C(=O)c3ccccc3C2=O)n[nH]1	none
O=C1CC(c2ccco2)Cc2c1cnn2-c1nc2ccccc2s1 (centres undefined)	none
COc1cc(OC)cc(-c2nnc(Nc3nc4c(F)cccc4s3)o2)c1	none
Cn1c(=O)[nH]c(=O)c2c1nc(NC1CCCCC1)n2Cc1ccccc1	none
O=C(N/N=C/c1cc(Cl)ccc1O)c1ccc(Br)cc1	PNC inhibitor -107, HTT aggregate inconclusive
CC(C(=O)Nc1cccnc1)n1cc([N+](=O)[O-])cn1 (centres undefined)	none (no result: PNC inhibitor)
Fc1c(F)c(F)c(CSc2nc3ccccc3[nH]2)c(F)c1F	none
CC(C)OC(=O)NC(C)(C)COC(=O)Nc1cccc(Cl)c1	none
O=C(O)C1CSC(CCc2ccccc2)N1 (centres undefined)	none
Cc1cccc(COCC(Cc2ccccc2)N2CCN(C(=O)c3ccc(C(F)(F)F)cc3)CCC2=O)c1 (centres undefined)	PNC inhibitor -80 (no result: HTT cytoprotect)
O=[N+]([O-])c1cc(-c2cnc3ccccc3n2)ccc1Oc1ccc(Cl)cc1	none
COc1ccc(CC(=O)NCc2ccc3c(c2)cc(C)n3C)cc1	none (no result: HTT cytoprotect, PNC inhibitor)
CC(C)CO/N=C1/C[C@@H](O)[C@@H](O)[C@@H]2[C@@H]3C(=O)N(Cc4ccccc4)C(=O)[C@H]3CC[C@H]12	none (no result: PNC inhibitor, HTT aggregate)
Cn1c(N)c(C(=O)c2ccc(Cl)cc2)c(=O)n(C)c1=O	HTT aggregate 2.5µM
Oc1ccccc1CN1CCC(C(O)(c2ccccc2)c2ccccc2)CC1	none (no result: HTT cytoprotect)
O=C(CCl)Nc1ccc(N=Nc2ccccc2)cc1	PNC inhibitor -122, HTT aggregate inconclusive (no result: HTT cytoprotect)
COC(=O)c1ccc(C(=O)OC)c(NC(=O)CN2CCCCC2)c1	none (no result: HTT cytoprotect, PNC inhibitor)
O=C(CSCc1nc2ccccc2[nH]1)N1CCN(c2cccc(Cl)c2)CC1	HTT aggregate 25µM
COCCOC(=O)c1c(C)oc2ccc(NS(=O)(=O)c3ccc(C)cc3)cc12	none (no result: PNC inhibitor)
COc1cccc(-c2nnn(CC(=O)O)n2)c1	PNC inhibitor -91
CC(C)CO/N=C1/C[C@@H](O)[C@@H](O)[C@@H]2[C@@H]3C(=O)N(Cc4ccccc4)C(=O)[C@H]3CC[C@@H]12	HTT cytoprotect 2.82µM (no result: PNC inhibitor, HTT aggregate)
Cc1ccc2[nH]c(=O)c(CN(CCCO)S(=O)(=O)c3c(C)ccc4nsnc34)cc2c1	PNC inhibitor -80
O=C1CCCC2=C1C(c1cccs1)n1nc(SCc3ccc(C(=O)O)cc3)nc1N2 (centres undefined)	none (no result: PNC inhibitor)
COc1ccc(C2OCC3(CO2)SC(N)=NC3=O)cc1 (centres undefined)	none
CCCC(=O)NC(=S)Nc1sc2c(c1C(N)=O)CCC2	none (no result: HTT cytoprotect)
Cc1cc(Cl)c(OCCN2C(=O)NC(C)(C)C2=O)c(Br)c1	none
Cc1nn(-c2ccccn2)c2c1-c1nc(N3CCOCC3)ncc1CC2	none
CCCCN(CC)S(=O)(=O)c1ccc(C(=O)N=c2sc3cc(NC(C)=O)ccc3n2C)cc1	none
Cc1cc(C)cc(Oc2ccccc2/C=C\C(=O)O)c1	PNC inhibitor -86.4
C=CCc1cccc(/C=N/NC(=O)C(C)Nc2ccc(C)cc2)c1O (centres undefined)	HTT aggregate 8.91µM
Cc1noc2ncnc(Sc3ccccc3Cl)c12	HTT aggregate 5µM
NNC(=O)c1sc2nc(N3CCOCC3)c3c(c2c1N)CCCC3	none (no result: PNC inhibitor)
NC1=NC(=O)C(Cc2ccccc2)S1 (centres undefined)	none (no result: PNC inhibitor)
O=C1NC(=O)C(CC(=O)N(c2ccccc2)C2(C(=O)NC3CCCC3)CCCCC2)N1 (centres undefined)	none
Cc1nc2ccccc2c2nc(N)nn12	PNC inhibitor -100
CC1=C(C(=O)NCc2ccccc2)C(c2cccnc2)n2ncnc2N1 (centres undefined)	none
FC(F)(F)c1ccccc1NC(=S)N1CCN(Cc2ccc3c(c2)OCO3)CC1	none (no result: HTT cytoprotect, PNC inhibitor)
CO[C@H]1C([C@@]2(C)O[C@@H]2CC=C(C)C)[C@]2(CC[C@H]1OC(=O)/C=C/C=C/C=C/C=C/C(=O)O)CO2 (some centres undefined)	none (no result: PNC inhibitor, HTT aggregate)
COc1ccc(OC)c(-n2c(-c3cccc(S(=O)(=O)N(C)C)c3)n[nH]c2=S)c1	none (no result: PNC inhibitor)
CC1=C(C#N)C(NC(=O)c2ccc(C)cc2)(C(F)(F)F)C(=O)N1 (centres undefined)	none
CCOc1cccc(/C=C2/NC(=O)N(CC(=O)Nc3cccc(C)c3)C2=O)c1O	HTT cytoprotect inconclusive (no result: PNC inhibitor)
O=C(Cn1[nH]c(=O)c2ccccc2c1=O)NC1CCCCCC1	PNC inhibitor -85.7
Cc1cc(C(=O)N/N=C/c2ccc(C)o2)c2ccccc2n1	PNC inhibitor -94.3, HTT aggregate inconclusive
